ATXN viability = Viability Counterscreen for Primary qHTS for Inhibitors of ATXN expression. S2 cells (HEK-293 line with an ATXN2-luciferase reporter) viability, CellTiter-Fluor protease fluorescence, 24 h. Potency, µM (titrated, usually from 56.7 µM), hits mostly cytotoxic. 0.49% of 400,000 active. AID 651635, 2014; note: nearly all actives have a fitted effect of over 40% in size
RORg inh = qHTS for inhibitors of ROR gamma transcriptional activity; AID 2551, 2010; 5.4% of 310,000 active; Drosophila S2 Gal4-RORgamma UAS-luciferase reporter, 20 h; Potency, µM (highest dose often 53.6 µM), actives largely listed as inhibitors; Nuclear receptor ROR-gamma (Mus musculus), P51450; note: nearly all actives have a fitted effect of over 60% in size
Target sequence (P51450 whole entry, looked up, the tested form may be a part): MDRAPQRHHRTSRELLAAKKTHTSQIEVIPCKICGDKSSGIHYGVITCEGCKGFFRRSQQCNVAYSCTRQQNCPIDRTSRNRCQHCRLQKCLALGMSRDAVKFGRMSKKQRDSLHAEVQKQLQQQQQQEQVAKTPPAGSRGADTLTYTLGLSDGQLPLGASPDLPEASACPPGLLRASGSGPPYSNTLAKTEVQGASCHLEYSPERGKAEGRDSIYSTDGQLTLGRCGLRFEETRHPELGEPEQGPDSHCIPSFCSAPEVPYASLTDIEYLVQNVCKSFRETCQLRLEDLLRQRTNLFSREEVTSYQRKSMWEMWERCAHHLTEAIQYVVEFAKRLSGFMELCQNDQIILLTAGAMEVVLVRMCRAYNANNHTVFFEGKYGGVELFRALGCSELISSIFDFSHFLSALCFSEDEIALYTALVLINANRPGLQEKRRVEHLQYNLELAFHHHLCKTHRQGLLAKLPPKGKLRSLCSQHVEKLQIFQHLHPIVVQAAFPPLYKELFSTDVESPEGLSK
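Stably transfected Drosophila Schneider cells are the test system, with ROR gamma fused to Gal4 and luciferase under UAS control; luminescence is read after 20 hr of 700 uM copper sulfate induction at ambient temperature.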
Gal4-VP16 FLuc = VP16 counterscreen qHTS for inhibitors of ROR gamma transcriptional activity; Potency, µM (doses to about 53.6 µM), hits mostly inhibitors; Drosophila S2 Gal4-VP16 UAS-luciferase, luminescence, 20 h; AID 2546, 2010; 3.5% of 310,000 active;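 note: Gal4-VP16 expression switched on by copper sulfate through the metallothionein promoter; nearly all actives have a fitted effect of over 50% in size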
HepG2 viability = qHTS for Inhibitors of TGF-b: Cytotox Counterscreen; 0.76% of 410,000 active; HepG2 CAGA-GFP viability, ATP luminescence, 18 h; AID 588856, 2011; Potency, µM (series often up to 46.1 µM), usual class: cytotoxic
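CellTiter-Glo luminescence gave cytotoxicity after 18 hours at 37 degrees C. The cells were HepG2 CAGA-GFP in 1% FBS DMEM, stimulated with 500 pg/mL TGF-beta after compound addition. %Activity was normalised to no-cell wells (complete cell-killing) and DMSO (no toxicity), and curves were fitted and classified.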
TGFb SMAD3 inh = qHTS for Inhibitors of TGF-b; HepG2 CAGA-GFP TGF-b/SMAD3 reporter, GFP fluorescence, 18 h; TGF-beta stimulated, 500 pg/mL final; Potency, µM (series often up to 46.1 µM), most hits filed as inhibitors; 1.2% of 410,000 active; note: nearly all actives have a fitted effect of over 65% in size
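GFP signal (ex488/em500-530) from TGF-beta-stimulated HEPG2 CAGA-GFP cells, 500 pg/mL final, 18 h at 37 degrees C in DMEM plus 1% FBS, normalized to unstimulated and DMSO-stimulated controls.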
ATXN2 expr inh = Primary qHTS for Inhibitors of ATXN expression; HEK-293 ATXN2-luciferase reporter, luminescence, 24 h; Potency, µM (titrated, usually from 57 µM), usual class: inhibitors; 0.72% of 360,000 active; note: nearly all actives have a fitted effect of over 55% in size
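qHTS (up to 57 uM final) was run with 24 h compound exposure of reporter cells at 37 °C. Each well was multiplexed: SteadyGlo luminescence measured ATXN2-luciferase expression after a fluorogenic Gly-Phe-AFC viability readout (25 uM final).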
A number is an active result; . = inactive; ? = inconclusive; / = not tested or not shown; [ ] = dose if it differs, or a comment. Compounds with a hit are over-represented: about 6.3% of the library has one in this group of screens. Calls come from the whole dose curve; as a rule, active = well fitted curve in the direction sought with a large enough effect; inconclusive = small, poorly fitted or top-dose-only effect, or another doubt; inactive = no such curve, though single readings can be large; an effect the other way counts as inactive or inconclusive.

SMILES	ATXN viability	RORg inh	Gal4-VP16 FLuc	HepG2 viability	TGFb SMAD3 inh	ATXN2 expr inh
CCCCOc1ccc(Br)cc1CSC(=N)N	?	?	10µM	.	20µM	?
Cc1ccc(C(C)C)cc1S(=O)(=O)NCc1cccnc1	.	?	18µM	.	.	.
Clc1cccc(-c2cccc3nccn23)c1	.	/	/	.	.	.
N#C/C(=N\Nc1cccc(C(F)(F)F)c1)C(=O)c1ccsc1	.	?	?	.	10µM	/
CC(C)C(O)c1ccc2c(c1)CN(C(=O)c1ccccc1-n1cccn1)CCO2 (stereo not drawn)	.	/	/	/	/	/
COc1ccc(S(=O)(=O)NCCc2csc(-c3ccc(F)cc3)n2)cc1	?	/	/	.	?	?
CC(C)CC1CC(C)(c2csc(NNC(=O)c3ccccc3)n2)OC1=O (stereo not drawn)	.	10µM	.	.	?	.
CCC=CC[C@H]1C(=O)CC[C@@H]1CC(=O)OC	/	/	/	/	/	.
O=C1C[C@H]2C=CCc3cccc(c32)CN1Cc1ccc(Br)cc1	/	/	/	.	.	/
COc1cccc(CNC(=O)c2cnn(-c3ncc4c(n3)-c3ccccc3CCC4)c2C)c1OC	.	/	/	/	/	/
Cc1cc(C)nc(N(C#N)CC(=O)c2ccccc2)n1	?	.	.	.	.	.
CC(C)(C)n1ncc2c(=O)n(Cc3c(Cl)cccc3Cl)cnc21	/	/	/	.	.	/
COc1cc(=O)n(C)c2ccccc12	.	13µM	.	.	.	.
C/C(=N/NC(=O)c1ccc2c(c1)OCO2)c1ccc(NC(=O)C(F)(F)F)cc1	?	.	.	.	.	.
CCOc1ccc2c(c1)C(=NNC(=O)c1ccncc1)c1cc(OCC)ccc1-2	?	1.12µM	0.891µM	.	.	?
CCCN1CNC(=S)N(c2cc(C)ccc2C)C1	.	12.6µM	11.2µM	.	.	.
Fc1ccc(NC(=S)NCCc2ccc(Cl)cc2)cc1	.	1.1µM	3.2µM	.	?	.
COc1cnc(-c2ccccn2)nc1Oc1ccc(F)cc1F	.	5.6µM	?	.	?	.
Cc1ccc(C)c(NC(=S)NC(NC(=O)N(C)C)C(Cl)(Cl)Cl)c1 (stereo not drawn)	.	.	.[0.365 µM]	.	.	.
Cc1sc2ncnc(SCC(=O)c3ccc(O)cc3O)c2c1C	.	12.6µM	?	.	.	.
N#C/C(=N\Nc1ccc(S(=O)(=O)N2CCc3ccccc32)cc1)C(N)=S	.	11.2µM	?	.	11.2µM	.[11.3 µM]
FC(F)(F)c1cc(CCN2CCNC[C@H]2Cc2cccc3ccccc23)cc(C(F)(F)F)c1	40µM	/	/	.	?	?
COc1ccccc1/C=C/C=N/NC(=O)c1cccs1	.	7.9µM	?	.	.	.
C[C@H]1CN([C@@H](C)CO)S(=O)(=O)c2ccc(Br)cc2O[C@H]1CN(C)S(=O)(=O)c1ccccc1	.	/	/	.	.	?
COCCCn1c(=N)c(C(=O)NCC2CCCO2)cc2c(=O)n3cc(C)ccc3nc21 (stereo not drawn)	/	/	/	.	.	.
SMILES	ATXN viability	RORg inh	Gal4-VP16 FLuc	HepG2 viability	TGFb SMAD3 inh	ATXN2 expr inh
O=C(Cn1cncn1)N/N=C/c1ccncc1	.	.	.	.	.	/
O=C(NCCCN1CCN(CCCNC(=O)c2ccc(F)cc2)CC1)c1ccc(F)cc1	.	.	.	.	.	.
COc1ccc(CCC(=O)Nc2nc3ccccc3[nH]2)cc1	?	.	.	.	.	.
O=C1NC(Nc2nccs2)(C(F)(F)F)C(=O)N1CCc1ccccc1 (stereo not drawn)	.	13µM	?	.	.	.
Clc1ccccc1-c1nn2c(-c3cc(-c4ccccc4)n[nH]3)nnc2s1	/	/	/	.	?	/
Cc1nn(CC(=O)N(CC(C)C)C2CCS(=O)(=O)C2)c(C)c1[N+](=O)[O-] (stereo not drawn)	.	/	/	.	.	.
COc1cc(OC)c(C2=NOC(C(=O)N3CCCc4ccccc43)C2)cc1Cl (stereo not drawn)	.	5.6µM	4.5µM	.	.	.
CN(C(=S)NC(=O)C12CC3CC(CC(C3)C1)C2)c1ccc(O)cc1	/	/	/	.	?	/
COc1ccc([C@H]2N[C@]3(CCCN(Cc4ccc(Br)cc4)C3=O)[C@H]3C(=O)N(C)C(=O)[C@@H]23)cc1	.	/	/	.	.	.
O=C1c2ccccc2NC(c2ccc(O)cc2)N1/N=C/c1ccc(O)cc1 (stereo not drawn)	.	.	.	.	.	.
COc1ccc(N2C(=O)CC(Cc3ccccc3)C2=O)cc1 (stereo not drawn)	.	.	.	.	.	.
O=C(NCC(c1ccc2c(c1)OCO2)N1CCN(c2ccccc2)CC1)C(=O)Nc1ccccc1 (stereo not drawn)	.	/	/	.	.	.
Cc1ccc2nc(Nc3nc(=O)c4ccccc4n3C)nc(C)c2c1	/	0.79µM	1µM	/	/	/
COc1c[nH]n(C2CCCCC2)c(=O)c1=O	22µM	20µM	?	.	.	.
Clc1ccc(-c2nnnn2-c2ccc(Cl)cc2)cc1	.	.	.	.	.	.
CC(C)(C)c1ccc(OCCCC(=O)N2CCOCC2)cc1	.	?	11µM	.	.	/
CC1CCN(c2nc(-c3ccncc3)nc3ccccc23)CC1	.	11µM	?	.	?	.
COc1cccc(-c2cnc3c(NC=O)cc(-c4ccoc4)cn23)c1	?	/	/	.	?	.
O=C(NN=C1CCN(Cc2ccccc2)CC1)c1cc(Br)ccc1O	.	3.5µM	?	.	.	/
O=C(CCl)N1CCCC1c1ccc2c(c1)OCCO2 (stereo not drawn)	/	4.5µM	?	.	?	?
CCOc1ccc(-c2c(C(=O)N/N=C/c3ccc(OC)cc3)nnn2-c2nonc2N)cc1	.	?	?	.	.	.
Cc1cc(/C=N/n2cnnc2)c(C)n1-c1ccc(OCc2ccccc2F)cc1	.	.	?	13µM	11µM	?
C=CCNc1nc(NCC=C)nc(N2CCN(C(c3ccc(F)cc3)c3ccc(F)cc3)CC2)n1	.	/	/	/	/	.
COc1ccc(OC)c2nc3c(C(=O)NCCN(C)C)cccc3nc12	?	/	/	.	?	?
CC(C)(C)OC(=O)NCc1ccc(NC(=O)c2nc[nH]c2C(=O)N[C@@H](Cc2ccccc2)C(=O)OCc2ccccc2)cc1	/	7.1µM	?	.	?	?
Cc1ccc(-c2cc(-c3ccc(C)cc3O)[nH]n2)cc1	.	4µM	7.1µM	.	?	/
CCCc1cc(C(=O)NNC(=S)Nc2cccc(C)c2)cs1	.	2.2µM	?	.	?	.
